# Screening results from PubChem BioAssay.
# KLK7 zymogen act = proKLK7 (human) activation, primary screen; purified proKLK7, EDANS-DABCYL substrate fluorescence; 100% is mature enzyme control, 0% vehicle; activation, % at 7 µM; actives 0.9% (n = 370,000); AID 652039;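 active means activation above the mean of all tested compounds plus 3 SD, computed per campaign excluding outliers beyond control limits, cut at about 13% in these data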
# rCAG binder = r(CAG) repeat RNA binding. TO-PRO-1 dye displacement fluorescence. AID 651821. actives 1.3% (n = 370,000). inhibition, % at 3 µM;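 active means inhibition above the plate cutoff, the mean of all test compounds on that plate plus 3 SD, cut at about 35% in these data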;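 further: 0% = DMSO alone and 100% = 100 µM mitoxantrone as full dye displacement; higher means more dye released from RNA so lower well fluorescence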
# Pemphigus Ab inh = inhibitors of pemphigus antibody binding to human desmoglein-3; P32926; DSG3-coupled beads, scFv-anti-DSG3-GFP binding, flow cytometry; hits give low values; binding (percent of control), % at 10 µM; actives 0.48% (n = 310,000); AID 588358;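 active means binding more than 3 SD below its plate's average and above zero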;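 further: hits lower antibody fragment binding to DSG3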
# MPTP block = inhibitors of mitochondrial permeability transition pore; isolated mouse mitochondria, Ca2+ swelling absorbance, 30 min; inhibition, % at 10 µM; actives 1.4% (n = 360,000); AID 602449;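 active means inhibition of 50% or more, scaled per plate between neutral and stimulator controls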;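 further: 0% = DMSO wells given calcium and 100% = 1 mM EGTA wells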
# ADAM17 inh = inhibits human ADAM17; recombinant ADAM17, EDANS/DABCYL FRET peptide cleavage; P78536; inhibition, % at 6.95 µM; actives 0.83% (n = 370,000);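 active means inhibition above the mean of compounds lying between control limits plus 3 SD, set per campaign, cut at about 8.5% in these data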;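 further: 0% = DMSO-only wells as the low control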
# Target sequence (P78536 215-824 limits assumed): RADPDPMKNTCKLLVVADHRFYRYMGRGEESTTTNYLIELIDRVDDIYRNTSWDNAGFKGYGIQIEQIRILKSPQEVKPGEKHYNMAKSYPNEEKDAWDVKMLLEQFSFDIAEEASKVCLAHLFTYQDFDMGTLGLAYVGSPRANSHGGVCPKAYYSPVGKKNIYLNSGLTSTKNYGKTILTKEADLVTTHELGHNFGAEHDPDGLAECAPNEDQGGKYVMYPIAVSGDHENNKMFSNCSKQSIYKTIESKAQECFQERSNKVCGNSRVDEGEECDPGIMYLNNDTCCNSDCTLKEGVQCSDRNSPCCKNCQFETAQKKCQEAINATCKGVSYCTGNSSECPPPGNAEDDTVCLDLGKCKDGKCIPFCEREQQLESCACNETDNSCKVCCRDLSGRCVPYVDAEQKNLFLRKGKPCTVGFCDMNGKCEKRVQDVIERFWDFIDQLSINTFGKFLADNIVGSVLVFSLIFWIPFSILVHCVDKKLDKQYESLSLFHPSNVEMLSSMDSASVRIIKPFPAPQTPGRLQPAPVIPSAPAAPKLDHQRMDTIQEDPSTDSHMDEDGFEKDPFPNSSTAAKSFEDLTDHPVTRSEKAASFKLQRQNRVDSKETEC
# ADAM10 inh = inhibits human ADAM10; O14672; recombinant ADAM10, EDANS/DABCYL FRET peptide cleavage, 3 h; inhibition, % at 7 µM; actives 0.62% (n = 370,000); AID 720582;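 active means inhibition above a per-campaign cutoff equal to the mean of compounds falling between control-based bounds plus 3 SD, cut at about 20% in these data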;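 further: 0% = DMSO wells while the 100% control is not disclosed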
# rCAG binder conf = r(CAG) RNA repeat binding, confirmation | actives 70% (n = 4,300) | inhibition, % at 3 µM | TO-PRO-1 dye displacement fluorescence | shares compounds with rCAG binder;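 active means inhibition above a per-plate cutoff, the mean inhibition of sample wells plus 3 SD, cut at about 35% in these data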;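 further: loss of TO-PRO-1 fluorescence as compound displaces dye from 1x1 AA loop RNA; 0% = DMSO only wells and 100% = 100 µM mitoxantrone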
# dCAG dye counter = disrupts DNA CAG TO-PRO-1 complex, flagging rCAG hits | AID 652068 | d(CAG) DNA oligo TO-PRO-1 dye displacement, fluorescence | actives 94% (n = 4,300) | inhibition, % at 3 µM | shares compounds with rCAG binder;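 active means inhibition above its plate's cutoff, the mean test-well inhibition plus 3 SD, cut at about 4.8% in these data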;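 further: 0% = DNA dye mix with DMSO and 100% = 100 µM mitoxantrone; hits displace the dye from DNA and so lower well fluorescence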
# dCAG dye DR = counter-screen for rCAG binders: inhibitors of DNA CAG TO-PRO-1 complex | AID 686960 | IC50, µM | actives 20% (n = 250) | DNA CAG/GTC duplex TO-PRO-1 dye displacement fluorescence | shares compounds with rCAG binder; in the data active means IC50 below about 10 µM
# An asterisk follows results filed as active; i = inactive; · = no result shown. Only some compounds are listed: those with a hit (about 4.7% of all), similar ones and a draw of the others.
SMILES,KLK7 zymogen act,rCAG binder,Pemphigus Ab inh,MPTP block,ADAM17 inh,ADAM10 inh,rCAG binder conf,dCAG dye counter,others
Cc1sc2nc(SCC(=O)Nc3ccc(Cl)c(C(=O)O)c3)[nH]c(=O)c2c1C,0.5,4.1,100.5,-2.1,-0.9,-3.4,·,·,
Cc1ccc(S(=O)(=O)N(C)c2cccc3c2S(=O)(=O)N([C@H](C)c2ccccc2)C[C@@H](COCc2ccccc2)O3)cc1,-0.4,8.4,·,·,3.0,10.8,·,·,
CC1(C(=O)NS(=O)(=O)c2ccc(Cl)s2)CCN1C(=O)c1ccccc1CCc1ccccc1 (centres undefined),-0.3,71.2*,·,2.4,-5.0,-6.8,72.2*,31.1*,dCAG dye DR=3.04*
Cc1ccc(S(=O)(=O)/N=C2\C=C(Nc3cccc(C(=O)O)c3)C(=O)c3ccccc32)c(C)c1,1.0,75.5*,90.2,9.5,-2.6,-3.8,82.6*,50.0*,
COc1ccc(CC(=O)Nc2cccc(C(=O)Nc3ccccc3C(=O)O)c2)cc1OC,0.2,25.6,94.3,0.5,0.0,-2.1,·,·,
CCOC(=O)c1csc(Nc2nc3ccc(F)cc3s2)n1,-1.2,11.6,·,2.3,-1.3,-9.2,·,·,
COc1cc(C(=O)COC(=O)c2ccc3c(c2)OCCO3)cc(OC)c1OC,0.8,2.5,99.4,-0.6,2.7,6.3,·,·,
Cc1ccc(C2=NOC(=O)/C2=C\c2ccc(C)o2)cc1,0.5,37.2*,106.4,5.9,-7.3,-5.9,14.9,6.8*,
O=C(O)/C=C/c1cnc2ccccc2c1,-0.1,4.3,105.8,-0.1,2.5,0.8,·,·,
COC(=O)c1c(NC(=O)c2ccccc2N(C)S(=O)(=O)c2ccccc2)sc2c1CCCC2,-1.0,6.8,103.2,0.0,0.3,-16.5,·,·,
Cc1cc(C)c(S(=O)(=O)Nc2nnc(CC(C)C)s2)c(C)c1,-0.4,48.9*,111.3,0.6,-4.6,-5.4,32.7,8.4*,
CC(C)(C)c1ccc(S(=O)(=O)NC(=O)C2(C)CCN2C(=O)Cc2cccc3ccccc23)cc1 (centres undefined),0.0,71.3*,·,7.2,0.3,-3.4,62.2*,24.8*,
O=C(CCN1C(=O)/C(=C/c2ccco2)SC1=S)Nc1ccc(C(=O)O)c(O)c1,0.5,90.2*,89.0,0.0,-2.4,-3.5,73.2*,33.1*,dCAG dye DR=5.35*
CCn1c2ccccc2c2cc(NC(=O)COC(=O)c3cc(S(N)(=O)=O)c(Cl)cc3Cl)ccc21,-0.3,36.4*,83.7,6.0,-3.9,-3.5,32.3,16.9*,
CCOc1ccc2nc(S(=O)(=O)NC(=O)C3(C)CCN3C(=O)c3c(C)noc3C)sc2c1 (centres undefined),0.0,9.8,·,-2.5,-6.6,-7.0,·,·,
CCOc1cc(/C=C2\C(=N)N3N=C(S(C)(=O)=O)SC3=NC2=O)ccc1OCCOc1cccc(OC)c1,-0.7,49.3*,89.9,9.7,-6.1,-14.3,92.1*,73.5*,
O=C(NNC(=O)c1cc2cc(Br)ccc2oc1=O)c1ccc(O)cc1O,0.4,54.6*,85.3,5.5,1.2,1.0,21.0,5.3*,
O=C1CCCCC1CCS(=O)(=O)NCc1ccccc1 (centres undefined),0.1,0.9,·,·,-1.2,-2.3,·,·,
Cc1cc2nc(-c3cccc(Br)c3)c(Cc3cccc(Cl)c3)n2c(C)c1Br,1.2,39.6*,·,0.7,1.3,1.4,11.7,5.9*,
O=C(CCc1c[nH]c2ccccc12)NC(Cc1ccccc1)C(=O)O (centres undefined),-0.9,36.0*,92.0,-0.8,-2.4,0.8,4.1,1.1,
N#Cc1c2nc3ccccc3nc2n2cc(NC(=O)c3ccc(F)cc3)ccc12,-11.6,35.5*,67.8,13.9,-96.1,-227.4,41.5*,20.3*,
O=C(NCc1ccc2c(c1)OCO2)c1nc(Cn2cc([N+](=O)[O-])cn2)no1,0.0,2.4,94.7,-1.2,-2.0,-3.4,·,·,
CCc1ccc(CC2S/C(=C(\C#N)C(C)=O)NC2=O)cc1 (centres undefined),0.1,37.2*,·,19.4,2.0,0.2,19.9,2.5,
OC[C@@H]1CN(Cc2ccc(-c3ccccc3)cc2)C[C@H](n2cnc3c(NC4CCC4)ncnc32)O1,-0.2,6.4,·,3.4,4.0,12.4,·,·,
COC(=O)[C@]12C[C@H](CC(=O)N3CCCC3)C(=O)N(Cc3cccc4ccccc34)C1=C[C@H](COCc1ccccc1)O[C@@H]2C,0.0,6.1,·,·,7.0,8.7,·,·,
SMILES,KLK7 zymogen act,rCAG binder,Pemphigus Ab inh,MPTP block,ADAM17 inh,ADAM10 inh,rCAG binder conf,dCAG dye counter,others
CC(/C=C1\SC(=S)N(CCCC(=O)Nc2ccc(C(=O)O)cc2)C1=O)=C\c1ccccc1,0.5,73.8*,121.4,4.2,2.7,16.8,85.1*,53.4*,
Cc1ccc2c(c1)c(N=Nc1cccc(C(=O)O)c1)c(O)n2C,-0.6,37.8*,100.3,0.7,2.1,2.0,56.2*,12.3*,dCAG dye DR=i
COc1cccc(C(C)(O)c2nc(-c3ccccc3OC)cs2)c1 (centres undefined),-0.5,-2.2,·,1.3,6.3,11.5,·,·,
CN(CCOC(=O)c1cc2ccccc2o1)C1CN(Cc2cn(Cc3ccccc3Cl)nn2)S(=O)(=O)C1 (centres undefined),0.2,4.3,·,·,-1.7,-7.6,·,·,
Cc1ccc(-n2ncc3c(N4CCCC4)ncnc32)c(C)c1,-0.5,-4.4,100.1,-0.8,-1.9,-3.4,·,·,
CC(C)(C)C1CCc2c(sc3nc(SCC(=O)O)nc(N)c23)C1 (centres undefined),0.1,35.8*,93.2,-0.1,-21.9,-59.7,41.9*,10.1*,
CCC(NC(=O)c1ccc2c(ccn2Cc2cccc(-c3ccc(C(=O)O)cc3)c2)c1)c1ccccc1 (centres undefined),-0.4,77.2*,·,·,-2.6,11.3,76.6*,35.0*,
C[C@@H]1CN([C@H](C)CO)C(=O)c2cc(C#C[C@@H](C)O)cnc2O[C@H]1CN(C)C(=O)c1ccc(F)cc1,-0.2,3.7,100.6,-0.7,-7.3,-15.4,·,·,
COC(=O)c1c(C)oc2ccc(N(C(C)=O)S(=O)(=O)c3ccccc3)cc12,-0.3,1.0,93.0,26.8,-0.2,6.2,·,·,
CCOC(=O)c1sc2nc(N3CCOCC3)c3c(c2c1N)CCC3,-70.2,-0.2,105.6,1.3,i,i,·,·,
C/C(=N\Nc1ccc(C(=O)O)cc1)c1ccc2c(c1)Nc1ccccc1S2,2.8,39.2*,97.2,3.4,-9.1,-31.4,86.5*,58.7*,
CCOC(=O)CC1=NN(c2ccccc2)C(=O)/C1=C\c1ccc(N(C)C)cc1,0.3,5.2,81.8,8.2,1.3,-9.0,·,·,
